Results as given in PubChem BioAssay (NCI).
Compounds without any hit were thinned out: in the full panel of roughly 83,000, 20% have a hit.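 Testing used 96-well plates and a 48-hour single-concentration exposure. Example: -40 means 40% of the starting cells died.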 A number with no mark means an inactive call. Active and inactive are the calls of the source. How the source made its calls: active means growth percent below 10; inactive means the rest.

system: U251 CNS; assay: NCI-60 one-dose screen, 48 h (100 = growth as untreated, 0 = no growth, -100 = all killed); details: 10 µM unless noted

SMILES	growth
Fc1ccc(-c2cc3nc(C(Cl)Cl)nc(-c4ccccc4)n3n2)cc1	-58.2% (active)
O=C(c1ccc(Cl)cc1)C1[C@H](c2ccc(Cl)cc2)[C@@H](c2ccccc2)NC12C(=O)Nc1ccc(Br)cc12 (stereo partly specified)	28.3%
COc1ccccc1C(=O)CSc1nc(Nc2ccc(S(N)(=O)=O)cc2)c2ccccc2n1	93%
CC(C)(C)Nc1nc2c(OCCc3ccccc3)cccn2c1-c1ccccc1Cl	-44.7% (active)
CNC(=O)c1cc(-c2ccc(NC(=O)Nc3ccc(N4CCOCC4)c(C(F)(F)F)c3)cc2)nc2cccnc12	43.7%
CS(=O)(=O)c1ccc(-n2cc(/C=C/C(=O)c3ccc(NC(=O)CO[N+](=O)[O-])cc3)c(-c3ccc(Cl)cc3)n2)cc1	92.9%
Cc1[nH]nc2ncc(C#Cc3cncc(C(=O)Nc4ccc(CN5CCN(C)CC5)c(C(F)(F)F)c4)c3)cc12	40.5%
CCN1C(=S)N(CC)C2C1N=C(SC)N2/N=C/C=C/c1ccccc1[N+](=O)[O-] (stereo unspecified)	96.5%
C/C(=C(/c1ccc(Cl)cc1)c1ccc(OCCN)cc1)c1ccc(C)cc1	101%
O=[N+]([O-])c1ccc(O)c2ncccc12	17.2%
Cc1cc(=O)oc2cc(OCCCOc3ccc(/C=C/C(=O)Nc4ccc(Cl)cc4)cc3)ccc12	56.4%
Cc1ccc(-c2nc(C(Cl)Cl)nc3cc(-c4ccccc4)nn23)cc1	-58.6% (active)
Nc1cc(-c2c[nH]c3ccc(F)cc23)nc2cc(-c3c[nH]c4ccc(F)cc34)nn12	3.43% (active)
COc1cccc(N2CCN(c3ncnc4c3[nH]c3ccc(F)cc34)C[C@@H]2C)c1	-31.5% (active)
Cc1ccc(/C=C/c2nn3c(-c4ccco4)nnc3s2)cc1C	95.7%
CCN1C(=S)N(CC)C2C1NN=C1SC(c3ccccc3)=CC(=O)N12 (stereo unspecified)	103%
CC(C)NC(=O)c1cc(-c2ccc(NC(=O)Nc3ccc(N4CCOCC4)c(C(F)(F)F)c3)cc2)nc2cccnc12	47%
Cn1cc(-c2cc(N)n3nc(-c4cn(C)c5ccc(Cl)cc45)cc3n2)c2cc(Cl)ccc21	-4.82% (active)
NS(=O)(=O)c1cccc(Nc2nc(SCC(=O)c3ccc(Cl)cc3)nc3ccccc23)c1	46.4%

SMILES	growth
Cc1sc2c(c1C)c(=O)nc1c(-c3nc(-c4ccc(F)cc4)no3)n[nH]n12	102%
CN1C(=O)N(c2ccccc2)C2N=C(N/N=C/c3ccccc3)SC21 (stereo unspecified)	15.8%
O=C1C2=C(C(=O)c3c(O)cccc31)C(c1ccco1)c1sc(=O)[nH]c1S2 (stereo unspecified)	11.5%
N[C@@H](Cc1cn(-c2c3ccccc3nc3ccccc23)nn1)C(=O)O	103%
Cc1sc2nc(NCc3ccccc3Cl)[nH]c(=O)c2c1C	72.9%
COc1ccccc1/C=C/C=N/NC1=NC2C(S1)N(C)C(=O)N2C (stereo unspecified)	25.1%
CC(=O)Nc1cc(F)cc(-c2ccc3[nH]cc(-c4ccccc4)c3n2)c1	-2.16% (active)
O=C(CSc1nc2sc3c(c2c(=O)n1-c1ccc(Cl)cc1)CCCC3)N/N=C/c1ccc(F)cc1	67.1%
Cc1ccccc1NC(=O)/C=C/c1ccc(OCCOc2ccc3c(C)cc(=O)oc3c2)cc1	85.8%
CCN(CC)c1ccc(C=O)c(OCc2cn(CC(=O)Nc3ccc(Cl)cc3)nn2)c1	53.7%
CC(C)(C)OC(=O)N1C(=O)c2c(c3c4ccccc4[nH]c3c3ccc4ccccc4c23)C1=O	58.8%
O=C(CSc1nc2sc3c(c2c(=O)n1-c1ccc(Cl)cc1)CCCC3)NNC(=O)Nc1cccc(C(F)(F)F)c1	16.7%
CC(=O)Oc1ccccc1C(=O)Nc1cc(C(C)C)ccc1C	10.1%
N#Cc1c(-c2ccc(Cl)cc2)nc(SCc2ccc(F)cc2)nc1N1CCNCC1	-71.5% (active)
COc1ccc(NC(=O)c2sc3nc(-c4cnccn4)cc(-c4cccs4)c3c2N)cc1	55.5%
CNC(=O)c1cc(-c2ccc(NC(=O)Nc3ccc(N4CCN(C)CC4)c(C(F)(F)F)c3)cc2)nc2cccnc12	-94.2% (active)
O=C(CSc1nccc(=O)[nH]1)Nc1ccc(-c2nc3ccccc3[nH]2)cc1	106%
O=C1c2c(c3c4cccnc4[nH]c3c3ccc4ccccc4c23)C(=O)N1CCO	51.4%
CN1CCN(Cc2ccc(NC(=O)c3cncc(C#Cc4cnc5ccc(N6CCSCC6)nn45)c3)cc2C(F)(F)F)CC1	-91.6% (active)

system: PC-3 prostate; assay: as above; details: 10 µM unless noted

SMILES	growth
Fc1ccc(-c2cc3nc(C(Cl)Cl)nc(-c4ccccc4)n3n2)cc1	-24.5% (active)
O=C(c1ccc(Cl)cc1)C1[C@H](c2ccc(Cl)cc2)[C@@H](c2ccccc2)NC12C(=O)Nc1ccc(Br)cc12 (stereo partly specified)	12.8%
COc1ccccc1C(=O)CSc1nc(Nc2ccc(S(N)(=O)=O)cc2)c2ccccc2n1	92.6%
CC(C)(C)Nc1nc2c(OCCc3ccccc3)cccn2c1-c1ccccc1Cl	-40% (active)
CNC(=O)c1cc(-c2ccc(NC(=O)Nc3ccc(N4CCOCC4)c(C(F)(F)F)c3)cc2)nc2cccnc12	52.1%
CS(=O)(=O)c1ccc(-n2cc(/C=C/C(=O)c3ccc(NC(=O)CO[N+](=O)[O-])cc3)c(-c3ccc(Cl)cc3)n2)cc1	96.2%
Cc1[nH]nc2ncc(C#Cc3cncc(C(=O)Nc4ccc(CN5CCN(C)CC5)c(C(F)(F)F)c4)c3)cc12	48.8%
CCN1C(=S)N(CC)C2C1N=C(SC)N2/N=C/C=C/c1ccccc1[N+](=O)[O-] (stereo unspecified)	85%
C/C(=C(/c1ccc(Cl)cc1)c1ccc(OCCN)cc1)c1ccc(C)cc1	94.6%
O=[N+]([O-])c1ccc(O)c2ncccc12	31.3%
Cc1cc(=O)oc2cc(OCCCOc3ccc(/C=C/C(=O)Nc4ccc(Cl)cc4)cc3)ccc12	67.7%
Cc1ccc(-c2nc(C(Cl)Cl)nc3cc(-c4ccccc4)nn23)cc1	26.8%
Nc1cc(-c2c[nH]c3ccc(F)cc23)nc2cc(-c3c[nH]c4ccc(F)cc34)nn12	78.8%
COc1cccc(N2CCN(c3ncnc4c3[nH]c3ccc(F)cc34)C[C@@H]2C)c1	-42.3% (active)
Cc1ccc(/C=C/c2nn3c(-c4ccco4)nnc3s2)cc1C	89.9%
CCN1C(=S)N(CC)C2C1NN=C1SC(c3ccccc3)=CC(=O)N12 (stereo unspecified)	99.2%
CC(C)NC(=O)c1cc(-c2ccc(NC(=O)Nc3ccc(N4CCOCC4)c(C(F)(F)F)c3)cc2)nc2cccnc12	44.5%
Cn1cc(-c2cc(N)n3nc(-c4cn(C)c5ccc(Cl)cc45)cc3n2)c2cc(Cl)ccc21	87.3%
NS(=O)(=O)c1cccc(Nc2nc(SCC(=O)c3ccc(Cl)cc3)nc3ccccc23)c1	57.2%

SMILES	growth
Cc1sc2c(c1C)c(=O)nc1c(-c3nc(-c4ccc(F)cc4)no3)n[nH]n12	89.6%
CN1C(=O)N(c2ccccc2)C2N=C(N/N=C/c3ccccc3)SC21 (stereo unspecified)	33%
O=C1C2=C(C(=O)c3c(O)cccc31)C(c1ccco1)c1sc(=O)[nH]c1S2 (stereo unspecified)	8.77% (active)
N[C@@H](Cc1cn(-c2c3ccccc3nc3ccccc23)nn1)C(=O)O	99.2%
Cc1sc2nc(NCc3ccccc3Cl)[nH]c(=O)c2c1C	73.9%
COc1ccccc1/C=C/C=N/NC1=NC2C(S1)N(C)C(=O)N2C (stereo unspecified)	30.2%
CC(=O)Nc1cc(F)cc(-c2ccc3[nH]cc(-c4ccccc4)c3n2)c1	20%
O=C(CSc1nc2sc3c(c2c(=O)n1-c1ccc(Cl)cc1)CCCC3)N/N=C/c1ccc(F)cc1	87.1%
Cc1ccccc1NC(=O)/C=C/c1ccc(OCCOc2ccc3c(C)cc(=O)oc3c2)cc1	95.8%
CCN(CC)c1ccc(C=O)c(OCc2cn(CC(=O)Nc3ccc(Cl)cc3)nn2)c1	56.2%
CC(C)(C)OC(=O)N1C(=O)c2c(c3c4ccccc4[nH]c3c3ccc4ccccc4c23)C1=O	42.8%
O=C(CSc1nc2sc3c(c2c(=O)n1-c1ccc(Cl)cc1)CCCC3)NNC(=O)Nc1cccc(C(F)(F)F)c1	7.37% (active)
CC(=O)Oc1ccccc1C(=O)Nc1cc(C(C)C)ccc1C	22.1%
N#Cc1c(-c2ccc(Cl)cc2)nc(SCc2ccc(F)cc2)nc1N1CCNCC1	53.8%
COc1ccc(NC(=O)c2sc3nc(-c4cnccn4)cc(-c4cccs4)c3c2N)cc1	82.7%
CNC(=O)c1cc(-c2ccc(NC(=O)Nc3ccc(N4CCN(C)CC4)c(C(F)(F)F)c3)cc2)nc2cccnc12	-90.6% (active)
O=C(CSc1nccc(=O)[nH]1)Nc1ccc(-c2nc3ccccc3[nH]2)cc1	92.6%
O=C1c2c(c3c4cccnc4[nH]c3c3ccc4ccccc4c23)C(=O)N1CCO	70.1%
CN1CCN(Cc2ccc(NC(=O)c3cncc(C#Cc4cnc5ccc(N6CCSCC6)nn45)c3)cc2C(F)(F)F)CC1	1.39% (active)
